Results reported in PubChem BioAssay (NCATS).
Records with an inconclusive call do not appear. Active and inactive are the calls of the source. Calls follow the shape of the dose curve; as a rule, active = well fitted cell-killing curve with a large enough effect; inconclusive = small, poorly fitted or top-dose-only effect; inactive = no such curve, though single readings can be large or run the other way.

Assay: qHTS of pediatric cancer cell lines to identify multiple opportunities for drug repurposing: Primary screen for SK-N-SH cells (AID 1347098); also: nearly all actives have a fitted effect of over 65% in size
Conditions: SK-N-SH viability, CellTiter-Glo luminescence, 48 h; series mostly up to 57 µM
Description: Drug repurposing or repositioning has been offered as a strategy for drug development in oncology programs. This approach has special potential for childhood cancers and other rare or orphan diseases, where the expected return on new drug development has been a disincentive to pharmaceuticals.
In this project we exploit the poly-pharmacology of drugs to discover new indications via phenotypic screening of a panel of 19 well-characterized cell lines derived from solid tumors seen in children and adolescents. The goal is to identify approved drugs with previously unrecognized anticancer properties that has the potential to reveal new mechanisms and biological processes involved in carcinogenesis or drug resistance. We employed a titration-based paradigm (quantitative high-throughput screening or qHTS), where all compounds were tested at multiple concentrations for their effect on cell viability. Concentration-response curves (CRCs) were derived directly from the primary screen, and both potency and efficacy values were used to identify compounds with robust bioactivity profiles. We screened the NIH Chemical Genomics Center (NCGC) Pharmaceutical Collection (NPC) and Mechanism Interrogation Plate (MIPE) small molecule collections of approved and investigational compounds against these cell lines; and measured metabolically active cells after 48 hours of compound treatment as a proxy for cell viability.
Assay Submitter: Nathalia J. Martinez, National Center for Advancing Translational Sciences, National Institutes of Health, Rockville, MD, USA; email: natalia.martinez@nih.gov
[1] Shen, M et al. Quantitative high-throughput phenotypic screening of pediatric cancer cell lines identifies multiple opportunities for drug repurposing. Oncotarget 2017 Dec 19;9(4):4758-4772. PMID 29435139.
The cells were obtained from University of North Carolina (UNC), Pediatric Preclinical Testing Program (PPT), and Coriell Institute (CI).
qHTS cell viability assay:
Cells were assayed in growth media at a density of 500-1,000 cells/well. Five microliters of cells were dispensed into 1,536-well, white, solid-bottom, TC-treated plates (Greiner Bio One) using a multidrop dispenser and incubated at 37 degrees C, 5% CO2, under a humidified atmosphere for 5 hours. Twenty-three nanoliters of compounds and controls (neutral control DMSO or positive control bortezomib at final concentration of 2.3 µM) were subsequently transferred by Kalypsys pintool. For primary screens, the MIPE collection was tested at 11-point dilutions (final concentrations range from 0.78 nM to 46 µM) and the NPC collection at 8-point dilutions (final concentrations range from 0.59 nM to 46 µM). Compounds tested in follow-up screens were assayed at 11-point dilutions. Cells were incubated for 48 hours, followed by addition of 3 µL of CellTiter-Glo (Promega). After a 15 min incubation at room temperature, samples were analyzed for luminescence intensity using a ViewLux High-throughput CCD imager equipped with clear filters.
Potency is read from the fitted curve at half-maximal effect.

Compound | Potency
COC(=O)[C@@H]1[C@H]2C[C@@H]3c4[nH]c5ccccc5c4CCN3C[C@@H]2CC[C@@H]1O | inactive
CN(C)c1ccc2cc(C(=O)N[C@@H](CCCN=C(N)CCl)C(=O)NCc3ccccc3)ccc2c1 | 21.5 µM (active)
OC[C@@H](O)[C@@H](O)[C@H](O)[C@@H](O)CO | inactive
CC1(C)CC(O)CC(C)(C)N1[O] | inactive
C[C@@H](Cc1cc2c(c(C(N)=O)c1)N(CCCO)CC2)NCCOc1ccccc1OCC(F)(F)F | inactive
CC(C)(N)c1ccc(-c2nc3ccccc3nc2-c2ccccc2)cc1 | 21.5 µM (active)
COc1cc([C@@H]2c3cc4c(cc3[C@H](O)[C@H]3COC(=O)[C@@H]23)OCO4)cc(OC)c1OC | inactive
CC(=O)OCC(=O)[C@@]12N=C(C)O[C@H]1C[C@H]1[C@@H]3CCC4=CC(=O)C=C[C@]4(C)[C@@H]3[C@@H](O)C[C@@]12C | inactive
CC(C=CC(=O)NO)=C[C@@H](C)C(=O)c1ccc(N(C)C)cc1 | 2.71 µM (active)
O=C(Nc1ccc(Oc2ccnc3[nH]ccc23)c(F)c1)c1cccn(-c2ccc(F)cc2)c1=O | inactive
C[C@@H](Oc1ccc2[nH]nc(C=Cc3cnn(CCO)c3)c2c1)c1c(Cl)cncc1Cl | 0.681 µM (active)
CCN(CC)CCCCNc1ncc2c(n1)N(C)C(=O)N(c1c(Cl)c(OC)cc(OC)c1Cl)C2 | 6.81 µM (active)
CCN(CC)Cc1ccc2cc(COC(=O)Nc3ccc(C(=O)NO)cc3)ccc2c1 | 1.52 µM (active)
Nc1nc2c(c(=O)[nH]1)N(C=O)[C@H](CNc1ccc(C(=O)N[C@@H](CCC(=O)O)C(=O)O)cc1)CN2 | inactive
CC(=O)[C@]1(O)Cc2c(O)c3c(c(O)c2[C@@H](O[C@H]2C[C@H](N)[C@@H](O)[C@H](C)O2)C1)C(=O)c1ccccc1C3=O | 0.192 µM (active)
O=C(Nc1cccc(Nc2ncc(Br)c(NCCc3cnc[nH]3)n2)c1)N1CCCC1 | 13.6 µM (active)
Nc1ccn(C[C@@H](CO)OCP(=O)(O)O)c(=O)n1 | inactive
CCc1nc(-c2cccc(C)c2)c(-c2ccnc(NC(=O)c3ccccc3)c2)s1 | inactive
CCOc1cc2ncc(C#N)c(Nc3ccc(OCc4ccccn4)c(Cl)c3)c2cc1NC(=O)C=CCN(C)C | 0.121 µM (active)
C[C@@H](NCc1cc2ccccc2[nH]1)c1cccc2ccccc12 | inactive

Compound | Potency
C[C@H]1O[C@H](O[C@H]2[C@H](O)[C@@H](O)[C@@H](O[C@H]3[C@H](O)[C@@H](O)C(O)O[C@H]3CO)O[C@H]2CO)[C@H](O)[C@@H](O)[C@H]1N[C@H]1C=C(CO)[C@@H](O)[C@H](O)[C@@H]1O (stereo not given in full) | inactive
CN(N=O)C(=O)N[C@H]1C(O)OC(CO)[C@@H](O)[C@H]1O (stereo not given in full) | inactive
O=c1ccn([C@@H]2O[C@H](CO)[C@H](O)[C@@H]2F)c(=O)[nH]1 | 9.61 µM (active)
COc1ccc(C(C)=O)c(O)c1 | inactive
CC1(C)O[C@@H]2C[C@H]3[C@@H]4CCC5=CC(=O)C=C[C@]5(C)[C@@H]4[C@@H](O)C[C@]3(C)[C@]2(C(=O)CO)O1 | inactive
N#CC(=C(N)Sc1ccc(N)cc1)c1ccccc1C(F)(F)F | 4.82 µM (active)
CCOC(=O)[C@H](CCc1ccccc1)N[C@@H](C)C(=O)N1[C@@H](C(=O)O)C[C@H]2CCC[C@@H]21 | 4.82 µM (active)
C=CC(=O)N1CCc2ccc(-n3c(=O)ccc4cnc5ccc(-c6cnn(C)c6)cc5c43)cc21 | 8.57 µM (active)
C=C1CCC2[C@](C)(CO)C(O)CC[C@]2(C)C1CC=C1C(=O)OCC1O (stereo not given in full) | inactive
COC(=O)C=CC(=O)OC | 15.2 µM (active)
CC(C)(O)Cn1c(NC(=O)c2ccc(-c3cn[nH]c3)s2)nc2cc(CN3CCOCC3)ccc21 | 1.71 µM (active)
Cc1ccccc1C(=O)Nc1ccc(C(=O)N2CCCC(O)c3cc(Cl)ccc32)c(C)c1 (stereo not given) | inactive
COc1cccc2c1C(=O)c1c(O)c3c(c(O)c1C2=O)C[C@@](O)(C(=O)CO)C[C@@H]3O[C@H]1C[C@H](N)[C@@H](O)[C@H](C)O1 | 0.429 µM (active)
CC(=O)NCC(=O)N1[C@H]2CC[C@H]1c1cc(Nc3ncc(C(F)(F)F)c(NC4CCC4)n3)ccc12 | 1.08 µM (active)
NC(=O)Nc1sc(-c2ccc(F)cc2)cc1C(N)=O | 5.41 µM (active)
c1cncc(CN2CCC(n3ncc4c(N5CCOCC5)nc(-c5ccc6[nH]ccc6c5)nc43)CC2)c1 | 19.2 µM (active)
COc1cc2c(Nc3ccc(Cl)c(Cl)c3F)ncnc2cc1OCC1C[C@@H]2CN(C)C[C@H]2C1 | 12.1 µM (active)
CC(C)(O)[C@H]1CC[C@@](C)([C@H]2[C@@H](O)C[C@@]3(C)[C@@H]4C[C@H](O[C@@H]5O[C@H](CO)[C@@H](O)[C@H](O)[C@@H]5O)[C@H]5C(C)(C)[C@@H](O[C@@H]6OC[C@@H](O)[C@H](O)[C@@H]6O)CC[C@@]56C[C@@]46CC[C@]23C)O1 | inactive
COc1cc(C(C)C)c(Oc2cnc(NC(CO)CO)nc2N)cc1I | 1.08 µM (active)
O=C(C=CC#Cc1cccc(NS(=O)(=O)c2ccccc2)c1)NO | 3.41 µM (active)
